This passage reports growth inhibition results from PubChem BioAssay (NCI).

About 79,000 compounds went through this panel and 15% of them were active in at least one assay; those are over-represented in the sample as a whole. Unmarked numbers belong to inactive results. Calls of active or inactive are those of the source. Cut-off read from the data, not from the text of the source: active = growth inhibition above about 70%; inactive = the rest.

Assay [1] is described as follows: NCI Yeast Anticancer Drug Screen. Data for the rad50 strain (AID 155).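 Note: 0% = growth of vehicle-only cultures of the same strain.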 To be noted: S. cerevisiae rad50 strain growth inhibition; at 50.0 µM; stronger effect = higher value. The method in brief:
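Compounds were tested on a yeast strain with an engineered DNA damage repair alteration; the reported value is growth inhibition normalised to vehicle treatment.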

The nature of assay [2]: NCI Yeast Anticancer Drug Screen. Data for the mec2-1 strain (AID 157). As to conditions: S. cerevisiae mec2-1 strain, at 50.0 µM, stronger effect = higher value. The method in brief: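 Readout is yeast growth inhibition, normalised to vehicle-treated controls, in the mec2-1 strain exposed to compound.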
Assay [3] is described as follows: NCI Yeast Anticancer Drug Screen. Data for the sgs1 mgt1 strain (AID 161).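 Note: 0% = growth of cultures given vehicle only.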 To be noted: S. cerevisiae sgs1 mgt1 strain, at 50.0 µM, stronger effect = higher value. Put shortly:
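This yeast growth screen uses a strain with defined DNA-repair lesions; compound-treated growth is compared with vehicle-treated growth.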

Assay [4] can be described thus: NCI Yeast Anticancer Drug Screen. Data for the cln2 rad14 strain (AID 165).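 Note: 0% = growth equal to vehicle treated cultures.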 As to conditions: S. cerevisiae cln2 rad14 strain, at 50.0 µM, stronger effect = higher value. Put shortly: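 Relative to vehicle controls, growth inhibition of compound-treated cln2 rad14 yeast was recorded.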
Assay [5] can be described thus: NCI Yeast Anticancer Drug Screen. Data for the bub3 strain (AID 167). As to conditions: S. cerevisiae bub3 mutant strain, at 50.0 µM, stronger effect = higher value. Put shortly: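 Growth of a checkpoint-deficient yeast mutant is measured after compound exposure. Values represent inhibition relative to vehicle.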
Assay [6] is described as follows: NCI Yeast Anticancer Drug Screen. Data for the mlh1 rad18 strain (AID 175). As to conditions: S. cerevisiae mlh1 rad18 strain growth inhibition; at 50.0 µM; stronger effect = higher value. The method in brief:
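Test agents were incubated with a yeast strain of defined genotype (DNA damage repair defect). Inhibition of growth was derived by comparison with vehicle-exposed cultures.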

Regarding `Cc1cc(C)c(C2CNCc3cc4c(cc32)CNCC4c2c(C)cc(C)cc2C)c(C)c1` (stereo unspecified), the growth inhibition was -16.3% in assay [1]; -32.8% in assay [2]; -46% in assay [3]; -44.9% in assay [4]; -62.8% in assay [5]; -131% in assay [6].
With `Cn1nc2c(c1-c1cccnc1)CCCc1ccccc1-2`, the growth inhibition in assay [1] was 10.1%; in assay [2], 24.6%; in assay [3], 13.7%; in assay [4], -15.4%; in assay [5] it was 69.3%; in assay [6] it was 28.9%.
As for `O=C(NC(Cc1ccccc1)P(=O)(O)c1ccccc1)OCc1ccccc1` (stereo unspecified), the growth inhibition in assay [1] is -8.45%; in assay [2], -30.5%; in assay [3], -30.2%; in assay [4], 15.7%; in assay [5], 2.3%; in assay [6], -12%.
Take `COC(=O)C1C(C)(C(=O)OC)N=NC1(c1ccccc1)c1ccccc1` (stereo unspecified): the growth inhibition is 7.85% in assay [1]; -1.05% in assay [2]; -7.55% in assay [3]; 16% in assay [4]; 19.8% in assay [5]; -3.4% in assay [6].
Consider `OCCCSc1ccccc1SCCCO`, for which the growth inhibition in assay [1] was -1.4%; in assay [2], -2.45%; in assay [3], 3.5%; in assay [4], -1.7%; in assay [5], 3.75%; in assay [6], 5.1%.
On to `CCN(CC)C(=O)c1c2nc3c(C(=O)N(CC)CC)ccc(C)c3oc-2c(C)c(=O)c1N`, for which the growth inhibition in assay [1] is 24.6%; in assay [2] it was 7.35%; in assay [3], 7.85%; in assay [4], 19.9%; in assay [5] it was 0.9%; in assay [6], 20.2%.
On to `CCOC(=O)C(C)C(CCC#N)(C(=O)OCC)C(=O)OCC` (stereo unspecified), for which the growth inhibition is -9.9% in assay [1]; -24.1% in assay [2]; -24% in assay [3]; -0.35% in assay [4]; -11.8% in assay [5]; -9.3% in assay [6].
With `Cc1[nH]c(=O)[nH]c(=O)c1/C=C/C(=O)NC(CO)CS(=O)CS(C)=O` (stereo unspecified), the growth inhibition in assay [1] is 3.85%; in assay [2], -11.2%; in assay [3] it was 9.75%; in assay [4], 13.1%; in assay [5], 5.6%; in assay [6] it was -10.4%.
`CCCOC(=O)Nc1cccc(C)c1`: the growth inhibition was 17.7% in assay [1]; -5.65% in assay [2]; -15.7% in assay [3]; 0.4% in assay [4]; 3% in assay [5]; 8.95% in assay [6].
As for `Cc1cc(C)c(NC(=O)CC#N)cc1C`, the growth inhibition in assay [1] is -5%; in assay [2], -12.6%; in assay [3] it was -17.4%; in assay [4], -51.4%; in assay [5], -1.35%; in assay [6], -6.6%.
For the compound `O=[N+]([O-])c1ccc(S(=O)(=O)N/N=C/C=C/c2ccccc2[N+](=O)[O-])cc1`, the growth inhibition in assay [1] is 5%; in assay [2], -5.65%; in assay [3] it was 7.35%; in assay [4], -7.55%; in assay [5], 16.4%; in assay [6], 39.1%.
For the compound `C1=Cc2nc1c(-c1ccncc1)c1ccc([n-]1)c(-c1ccncc1)c1nc(c(-c3ccncc3)c3ccc([n-]3)c2-c2ccncc2)C=C1.[Zn+2]`, the growth inhibition in assay [1] is -20.6%; in assay [2] it was -9.45%; in assay [3], -8.95%; in assay [4], 15.7%; in assay [5] it was 18.9%; in assay [6], -3.65%.
Turning to `CCCCCc1nnc2n1N=C(c1ccc(Cl)cc1)CS2`, the growth inhibition was -26.6% in assay [1]; -13.9% in assay [2]; -2.5% in assay [3]; 4.1% in assay [4]; -17.6% in assay [5]; 3.5% in assay [6].
With `Cc1ccc([N+](=O)[O-])c(N)c1`, the growth inhibition in assay [1] is 40.5%; in assay [2], 27.4%; in assay [3] it was 26.1%; in assay [4], 18.9%; in assay [5], 4.65%; in assay [6], 26.4%.
Take `Cc1occc1C(=S)Nc1ccc(Cl)c(OCC(=O)OC(C)(C)C)c1`: the growth inhibition is 49% in assay [1]; 50.6% in assay [2]; 49.2% in assay [3]; 40.2% in assay [4]; 46.6% in assay [5]; 38.9% in assay [6].
As to `C[N+]1(CCC(/C=C/c2ccc([N+](=O)[O-])cc2)=N\O)CCOCC1`, the growth inhibition is 17.3% in assay [1]; -0.9% in assay [2]; 14.8% in assay [3]; -6.55% in assay [4]; 1.05% in assay [5]; 46.5% in assay [6].
For the compound `C[N+](C)(CC(=O)Nc1ccc(Cl)cc1)Cc1ccc2c(c1)CCCC2`, the growth inhibition in assay [1] is 99.5% (active); in assay [2], 99.8% (active); in assay [3], 99.8% (active); in assay [4] it was 99% (active); in assay [5], 99.3% (active); in assay [6] it was 99.7% (active).
On to `O=S1(=O)C(c2ccccc2Cl)=C(O)C(O)=C1c1ccccc1Cl`, for which the growth inhibition in assay [1] was -0.6%; in assay [2], -35.4%; in assay [3], 5.05%; in assay [4], 6%; in assay [5] it was -2.1%; in assay [6], 11.2%.
Consider `Nc1ccc(C(C(=O)O)c2ccccc2)cc1Cl` (stereo unspecified), for which the growth inhibition was 22.6% in assay [1]; -9% in assay [2]; 20.9% in assay [3]; -1.55% in assay [4]; 12.3% in assay [5]; 5.65% in assay [6].
Turning to `Clc1ccc(C=Nc2ccccc2)c(Cl)c1`, the growth inhibition in assay [1] was 23.9%; in assay [2], 10.8%; in assay [3], 20.9%; in assay [4], 11.5%; in assay [5] it was -2.75%; in assay [6] it was 26.6%.
`C1CCC2CC(NC3=NCCO3)CCC2C1` (stereo unspecified): the growth inhibition in assay [1] was 8.85%; in assay [2] it was 21.1%; in assay [3], 0.35%; in assay [4], -7%; in assay [5] it was 22.2%; in assay [6], -85.6%.
